Common to all, as to experiment: DAPPL (digital affinity profiling via proximity ligation, sequencing); 10 mM Tris-HCl pH 7.5, 50 mM NaCl, 1 mM DTT, 4% glycerol, room temperature, 30 min; GST-TFs on glutathione beads, 16-mer random dsDNA library, 0.1% formaldehyde crosslink after washing; high values mean tight binding
The target in one experiment is T1, FEV (Homo sapiens, UniProt Q99581 1-238).
T1 sequence: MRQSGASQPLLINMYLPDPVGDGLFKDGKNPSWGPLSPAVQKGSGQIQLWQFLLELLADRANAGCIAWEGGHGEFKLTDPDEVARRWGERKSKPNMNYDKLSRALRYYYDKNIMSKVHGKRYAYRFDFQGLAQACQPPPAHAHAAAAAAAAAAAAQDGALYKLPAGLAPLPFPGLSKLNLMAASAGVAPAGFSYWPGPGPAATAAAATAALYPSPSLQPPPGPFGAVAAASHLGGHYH
Conditions: protein: recombinant; tags: N-terminal GST; dsDNA, one strand shown. A digest of the protocol: (§1)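 Binding signal is given per hexamer as its read frequency for a factor divided by its frequency in the tag-only sample. GST-fused human transcription factors were expressed in yeast, captured on glutathione beads, barcoded with DNA and pooled with that sample, then incubated with 200 nmole of a 16-mer random double-stranded DNA library in Tris/NaCl/DTT/glycerol buffer for 30 min at room temperature. The pools were then washed, crosslinked, proximity-ligated, amplified by PCR and sequenced on an Illumina NextSeq500.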

A further experiment concerns the target ETV5 (Homo sapiens, UniProt P41161 1-510). As to conditions: protein: recombinant; tags: N-terminal GST; dsDNA, one strand shown. The method, boiled down:
as §1

For another experiment, the target named is HSF1 (Homo sapiens, UniProt Q00613 1-529). As to conditions: protein: recombinant; tags: N-terminal GST; chain copies: 3; dsDNA, one strand shown. The method, boiled down: as §1
A further experiment deals with T2, SPIC (Homo sapiens, UniProt Q8N5J4 1-248).
T2 sequence: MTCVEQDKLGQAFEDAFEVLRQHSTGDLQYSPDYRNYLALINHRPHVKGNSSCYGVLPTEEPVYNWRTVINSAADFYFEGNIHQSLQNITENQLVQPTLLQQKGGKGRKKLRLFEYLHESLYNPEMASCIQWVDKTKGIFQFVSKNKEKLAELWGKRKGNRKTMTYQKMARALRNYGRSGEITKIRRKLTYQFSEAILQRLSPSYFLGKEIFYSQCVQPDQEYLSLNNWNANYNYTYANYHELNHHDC
Conditions: protein: recombinant; tags: N-terminal GST; dsDNA, one strand shown. The method, boiled down:
as §1

A further experiment addresses ELF4 (Homo sapiens, UniProt Q99607 1-663). As to conditions: protein: recombinant; tags: N-terminal GST; dsDNA, one strand shown. A digest of the protocol:
as §1

Another experiment deals with T3, ELK4 (Homo sapiens, UniProt P28324-2 1-405).
T3 sequence: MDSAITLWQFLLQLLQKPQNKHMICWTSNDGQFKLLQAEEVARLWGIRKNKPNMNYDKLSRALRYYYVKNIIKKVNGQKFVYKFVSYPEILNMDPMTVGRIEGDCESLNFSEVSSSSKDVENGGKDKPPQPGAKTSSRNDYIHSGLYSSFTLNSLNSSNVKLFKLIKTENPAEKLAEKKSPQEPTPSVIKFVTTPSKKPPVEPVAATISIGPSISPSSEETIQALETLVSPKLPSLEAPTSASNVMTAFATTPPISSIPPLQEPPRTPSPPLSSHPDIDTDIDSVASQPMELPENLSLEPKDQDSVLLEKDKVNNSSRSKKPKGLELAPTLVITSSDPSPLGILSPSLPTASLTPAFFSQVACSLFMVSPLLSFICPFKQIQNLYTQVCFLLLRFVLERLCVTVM
Conditions: protein: recombinant; tags: N-terminal GST; dsDNA, one strand shown. The method, boiled down: as §1

In a further experiment the target is T4, ETV2 (Homo sapiens, UniProt O00321 1-342).
T4 sequence: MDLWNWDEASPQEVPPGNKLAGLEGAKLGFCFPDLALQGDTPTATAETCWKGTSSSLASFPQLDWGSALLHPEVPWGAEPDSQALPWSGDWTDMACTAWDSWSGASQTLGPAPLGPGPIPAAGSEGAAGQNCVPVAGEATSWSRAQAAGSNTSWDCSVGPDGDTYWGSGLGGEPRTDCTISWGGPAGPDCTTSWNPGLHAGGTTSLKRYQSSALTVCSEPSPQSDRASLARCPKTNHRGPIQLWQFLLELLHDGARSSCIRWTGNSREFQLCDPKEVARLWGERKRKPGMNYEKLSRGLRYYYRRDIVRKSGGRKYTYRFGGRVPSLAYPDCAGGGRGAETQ
Conditions: protein: recombinant; tags: N-terminal GST; dsDNA, one strand shown. The method, boiled down: as §1

In another experiment the target is T5, ELF3 (Homo sapiens, UniProt P78545 1-371).
T5 sequence: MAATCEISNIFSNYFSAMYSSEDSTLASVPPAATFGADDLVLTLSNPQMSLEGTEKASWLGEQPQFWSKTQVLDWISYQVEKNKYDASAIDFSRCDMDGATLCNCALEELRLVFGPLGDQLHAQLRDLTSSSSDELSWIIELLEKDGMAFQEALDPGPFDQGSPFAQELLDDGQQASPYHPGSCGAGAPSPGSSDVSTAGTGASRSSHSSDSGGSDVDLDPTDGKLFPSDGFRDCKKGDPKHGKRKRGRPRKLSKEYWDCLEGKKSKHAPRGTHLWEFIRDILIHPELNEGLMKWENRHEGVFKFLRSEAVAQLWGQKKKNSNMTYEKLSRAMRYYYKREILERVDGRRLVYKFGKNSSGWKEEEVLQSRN
Conditions: protein: recombinant; tags: N-terminal GST; dsDNA, one strand shown. The method, boiled down: as §1

Another experiment addresses CRX (Homo sapiens, UniProt O43186 1-299). Conditions: protein: recombinant; tags: N-terminal GST; dsDNA, one strand shown. The method, boiled down:
as §1

The target of a further experiment is ETV1 (Homo sapiens, UniProt P50549 1-477). As to conditions: protein: recombinant; tags: N-terminal GST; dsDNA, one strand shown. The method, boiled down: as §1
The target of a further experiment is T6, ERF (Homo sapiens, UniProt P50548 1-548).
T6 sequence: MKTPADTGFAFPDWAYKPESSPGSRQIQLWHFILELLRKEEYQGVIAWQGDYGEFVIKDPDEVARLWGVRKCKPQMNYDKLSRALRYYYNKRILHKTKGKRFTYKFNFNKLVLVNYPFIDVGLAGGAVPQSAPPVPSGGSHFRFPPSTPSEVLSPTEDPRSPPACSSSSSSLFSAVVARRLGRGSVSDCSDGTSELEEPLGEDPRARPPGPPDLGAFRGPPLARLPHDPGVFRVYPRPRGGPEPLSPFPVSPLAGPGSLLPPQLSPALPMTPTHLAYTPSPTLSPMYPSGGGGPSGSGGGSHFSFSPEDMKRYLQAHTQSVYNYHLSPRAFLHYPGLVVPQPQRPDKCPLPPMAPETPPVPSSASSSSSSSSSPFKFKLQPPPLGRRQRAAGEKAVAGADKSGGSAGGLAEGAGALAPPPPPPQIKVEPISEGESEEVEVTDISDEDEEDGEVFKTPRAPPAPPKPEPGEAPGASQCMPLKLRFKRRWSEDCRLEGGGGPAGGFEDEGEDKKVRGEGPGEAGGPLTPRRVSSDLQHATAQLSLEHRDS
As to conditions: protein: recombinant; tags: N-terminal GST; dsDNA, one strand shown. The method, boiled down:
as §1

The target in the next experiment is T7, ETV3L (Homo sapiens, UniProt Q6ZN32 1-361).
T7 sequence: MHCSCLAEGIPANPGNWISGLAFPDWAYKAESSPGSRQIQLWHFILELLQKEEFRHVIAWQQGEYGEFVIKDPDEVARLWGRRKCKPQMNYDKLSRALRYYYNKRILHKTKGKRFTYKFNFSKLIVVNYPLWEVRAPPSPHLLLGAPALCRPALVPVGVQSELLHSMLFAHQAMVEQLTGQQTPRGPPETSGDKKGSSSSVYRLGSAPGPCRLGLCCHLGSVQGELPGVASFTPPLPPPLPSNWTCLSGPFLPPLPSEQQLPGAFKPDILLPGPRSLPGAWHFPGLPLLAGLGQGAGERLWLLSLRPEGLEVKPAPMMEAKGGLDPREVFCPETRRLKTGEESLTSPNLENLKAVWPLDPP
Conditions: protein: recombinant; tags: N-terminal GST; dsDNA, one strand shown. The method, boiled down: as §1

The next experiment has as its target T8, ETS2 (Homo sapiens, UniProt P15036 1-469).
T8 sequence: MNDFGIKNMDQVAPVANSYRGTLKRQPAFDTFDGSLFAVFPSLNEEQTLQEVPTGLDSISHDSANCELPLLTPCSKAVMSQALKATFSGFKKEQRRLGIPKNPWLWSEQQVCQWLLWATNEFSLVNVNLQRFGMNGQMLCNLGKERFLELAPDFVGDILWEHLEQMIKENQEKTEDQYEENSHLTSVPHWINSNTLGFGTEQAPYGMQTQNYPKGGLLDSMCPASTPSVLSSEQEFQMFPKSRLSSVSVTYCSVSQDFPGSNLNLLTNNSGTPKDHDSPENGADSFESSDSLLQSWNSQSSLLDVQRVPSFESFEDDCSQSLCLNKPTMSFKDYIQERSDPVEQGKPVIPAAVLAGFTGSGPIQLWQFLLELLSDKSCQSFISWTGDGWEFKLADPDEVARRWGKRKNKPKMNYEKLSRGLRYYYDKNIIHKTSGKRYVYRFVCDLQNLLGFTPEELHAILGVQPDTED
As to conditions: protein: recombinant; tags: N-terminal GST; dsDNA, one strand shown. A digest of the protocol:
as §1

For the next experiment, the target named is T9, SPDEF (Homo sapiens, UniProt O95238 1-335).
T9 sequence: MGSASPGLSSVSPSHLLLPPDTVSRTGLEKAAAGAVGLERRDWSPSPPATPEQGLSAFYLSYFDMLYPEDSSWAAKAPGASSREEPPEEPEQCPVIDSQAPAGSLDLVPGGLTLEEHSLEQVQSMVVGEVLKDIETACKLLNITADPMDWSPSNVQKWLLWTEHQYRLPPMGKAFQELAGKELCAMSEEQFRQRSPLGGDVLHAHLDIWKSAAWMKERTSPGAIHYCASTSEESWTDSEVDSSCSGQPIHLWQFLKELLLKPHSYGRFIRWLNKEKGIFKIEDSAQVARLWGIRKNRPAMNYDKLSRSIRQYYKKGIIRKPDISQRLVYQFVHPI
As to conditions: protein: recombinant; tags: N-terminal GST; dsDNA, one strand shown. A digest of the protocol: as §1

A further experiment concerns the target T10, ETV7 (Homo sapiens, UniProt Q9Y603 1-341).
T10 sequence: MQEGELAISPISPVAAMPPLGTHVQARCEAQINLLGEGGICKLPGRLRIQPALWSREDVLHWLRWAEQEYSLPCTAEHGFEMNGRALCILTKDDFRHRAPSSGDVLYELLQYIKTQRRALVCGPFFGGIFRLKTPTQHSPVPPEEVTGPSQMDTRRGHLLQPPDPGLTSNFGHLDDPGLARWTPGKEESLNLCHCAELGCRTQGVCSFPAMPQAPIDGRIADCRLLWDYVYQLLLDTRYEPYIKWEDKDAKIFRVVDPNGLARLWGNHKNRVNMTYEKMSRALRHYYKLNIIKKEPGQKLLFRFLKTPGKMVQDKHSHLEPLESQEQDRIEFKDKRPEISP
As to conditions: protein: recombinant; tags: N-terminal GST; dsDNA, one strand shown. The method, boiled down: as §1

The target in the next experiment is T11, ELF5 (Homo sapiens, UniProt Q9UKW6-2 1-255).
T11 sequence: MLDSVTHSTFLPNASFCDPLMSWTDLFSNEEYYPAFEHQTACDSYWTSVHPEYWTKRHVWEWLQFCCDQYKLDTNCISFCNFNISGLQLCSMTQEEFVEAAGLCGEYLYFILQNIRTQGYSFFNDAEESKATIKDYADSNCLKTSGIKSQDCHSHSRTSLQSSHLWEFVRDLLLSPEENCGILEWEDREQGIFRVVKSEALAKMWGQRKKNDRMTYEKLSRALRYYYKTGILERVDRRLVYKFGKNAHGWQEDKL
Conditions: protein: recombinant; tags: N-terminal GST; dsDNA, one strand shown. A digest of the protocol:
as §1

A further experiment concerns the target T12, ETV3 (Homo sapiens, UniProt P41162-2 1-143).
T12 sequence: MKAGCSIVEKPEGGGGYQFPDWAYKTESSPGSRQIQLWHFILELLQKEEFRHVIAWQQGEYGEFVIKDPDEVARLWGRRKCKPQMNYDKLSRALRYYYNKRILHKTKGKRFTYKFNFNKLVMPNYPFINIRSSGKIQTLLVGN
As to conditions: protein: recombinant; tags: N-terminal GST; dsDNA, one strand shown. A digest of the protocol:
as §1

The next experiment addresses ETV6 (Homo sapiens, UniProt P41212 1-452). Conditions: protein: recombinant; tags: N-terminal GST; dsDNA, one strand shown. A digest of the protocol:
as §1

Sequence of ETV1 (P50549 whole entry): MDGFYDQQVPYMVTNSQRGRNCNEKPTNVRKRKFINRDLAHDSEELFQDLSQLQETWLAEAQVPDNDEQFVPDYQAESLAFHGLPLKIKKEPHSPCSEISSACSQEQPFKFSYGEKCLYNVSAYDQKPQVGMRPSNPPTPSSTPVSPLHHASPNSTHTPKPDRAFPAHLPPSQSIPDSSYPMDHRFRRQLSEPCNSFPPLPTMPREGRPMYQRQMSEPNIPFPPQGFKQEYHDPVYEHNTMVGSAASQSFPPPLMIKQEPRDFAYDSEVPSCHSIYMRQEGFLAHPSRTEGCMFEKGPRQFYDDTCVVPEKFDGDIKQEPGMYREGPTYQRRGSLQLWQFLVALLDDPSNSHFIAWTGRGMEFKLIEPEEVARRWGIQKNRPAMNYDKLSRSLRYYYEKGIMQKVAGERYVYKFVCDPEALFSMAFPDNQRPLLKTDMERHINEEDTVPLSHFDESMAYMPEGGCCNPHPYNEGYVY
Sequence of ETV6 (P41212 whole entry): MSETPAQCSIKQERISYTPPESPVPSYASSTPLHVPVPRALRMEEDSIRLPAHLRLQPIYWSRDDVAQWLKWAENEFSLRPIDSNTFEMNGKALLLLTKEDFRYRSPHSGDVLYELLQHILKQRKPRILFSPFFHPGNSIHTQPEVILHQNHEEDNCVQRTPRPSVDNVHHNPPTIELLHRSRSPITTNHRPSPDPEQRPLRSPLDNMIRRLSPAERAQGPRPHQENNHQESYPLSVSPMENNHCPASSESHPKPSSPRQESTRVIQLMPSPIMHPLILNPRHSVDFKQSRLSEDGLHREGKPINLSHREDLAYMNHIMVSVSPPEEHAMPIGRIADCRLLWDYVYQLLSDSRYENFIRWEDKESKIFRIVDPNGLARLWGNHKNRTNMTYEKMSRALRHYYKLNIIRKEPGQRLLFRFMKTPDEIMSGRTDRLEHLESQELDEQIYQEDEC
Sequence of HSF1 (Q00613 whole entry): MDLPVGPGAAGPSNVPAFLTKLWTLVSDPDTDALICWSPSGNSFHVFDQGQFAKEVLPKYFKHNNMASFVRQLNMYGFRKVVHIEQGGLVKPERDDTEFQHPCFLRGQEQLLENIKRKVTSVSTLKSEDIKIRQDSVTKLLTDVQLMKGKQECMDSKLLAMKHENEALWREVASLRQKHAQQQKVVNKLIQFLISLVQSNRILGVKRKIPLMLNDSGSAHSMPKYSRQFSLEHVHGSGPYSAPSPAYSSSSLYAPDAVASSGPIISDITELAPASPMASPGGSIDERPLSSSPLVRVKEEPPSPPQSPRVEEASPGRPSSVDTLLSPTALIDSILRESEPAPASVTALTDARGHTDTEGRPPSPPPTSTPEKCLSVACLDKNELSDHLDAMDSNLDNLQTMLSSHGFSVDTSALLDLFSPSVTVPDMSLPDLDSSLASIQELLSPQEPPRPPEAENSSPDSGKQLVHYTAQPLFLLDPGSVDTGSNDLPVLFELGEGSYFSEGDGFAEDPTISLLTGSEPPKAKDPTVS
Sequence of ETV5 (P41161 whole entry): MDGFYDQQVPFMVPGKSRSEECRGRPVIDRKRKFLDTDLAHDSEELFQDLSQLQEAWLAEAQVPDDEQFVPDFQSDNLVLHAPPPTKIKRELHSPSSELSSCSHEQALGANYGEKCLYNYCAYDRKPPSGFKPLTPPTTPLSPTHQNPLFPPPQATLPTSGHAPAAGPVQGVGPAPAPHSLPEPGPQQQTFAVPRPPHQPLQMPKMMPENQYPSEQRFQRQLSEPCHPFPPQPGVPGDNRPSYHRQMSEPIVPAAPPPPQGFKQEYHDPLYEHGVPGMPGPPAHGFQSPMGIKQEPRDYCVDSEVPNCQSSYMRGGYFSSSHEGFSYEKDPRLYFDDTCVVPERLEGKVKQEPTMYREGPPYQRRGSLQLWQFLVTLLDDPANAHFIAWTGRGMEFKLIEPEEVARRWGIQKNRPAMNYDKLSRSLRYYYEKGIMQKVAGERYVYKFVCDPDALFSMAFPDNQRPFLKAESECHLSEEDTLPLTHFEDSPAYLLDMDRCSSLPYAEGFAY
Sequence of CRX (O43186 whole entry): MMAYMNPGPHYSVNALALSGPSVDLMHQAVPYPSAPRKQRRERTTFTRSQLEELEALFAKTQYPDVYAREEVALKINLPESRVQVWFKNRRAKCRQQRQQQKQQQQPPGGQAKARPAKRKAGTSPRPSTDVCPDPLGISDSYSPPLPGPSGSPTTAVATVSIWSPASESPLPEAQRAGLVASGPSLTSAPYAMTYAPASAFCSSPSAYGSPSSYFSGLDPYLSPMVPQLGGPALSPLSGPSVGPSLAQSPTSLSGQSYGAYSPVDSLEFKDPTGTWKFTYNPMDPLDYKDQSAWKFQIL
Sequence of ELF4 (Q99607 whole entry): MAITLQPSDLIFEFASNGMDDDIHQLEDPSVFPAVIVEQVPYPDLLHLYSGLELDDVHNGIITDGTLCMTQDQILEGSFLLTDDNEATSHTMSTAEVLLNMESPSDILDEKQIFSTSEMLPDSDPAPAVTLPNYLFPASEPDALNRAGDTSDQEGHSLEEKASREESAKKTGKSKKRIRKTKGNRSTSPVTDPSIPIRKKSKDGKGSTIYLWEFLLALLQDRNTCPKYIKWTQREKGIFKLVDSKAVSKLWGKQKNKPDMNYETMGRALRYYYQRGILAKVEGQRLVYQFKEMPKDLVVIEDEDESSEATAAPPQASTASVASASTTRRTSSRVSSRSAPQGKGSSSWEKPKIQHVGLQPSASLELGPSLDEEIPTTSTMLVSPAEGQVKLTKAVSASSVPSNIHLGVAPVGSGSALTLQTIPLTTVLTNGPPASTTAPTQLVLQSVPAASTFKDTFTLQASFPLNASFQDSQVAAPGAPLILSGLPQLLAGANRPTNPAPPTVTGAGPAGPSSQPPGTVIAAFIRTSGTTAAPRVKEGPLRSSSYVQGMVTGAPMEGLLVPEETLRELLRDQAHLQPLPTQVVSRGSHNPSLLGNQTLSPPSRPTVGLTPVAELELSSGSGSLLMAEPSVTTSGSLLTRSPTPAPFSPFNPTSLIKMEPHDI

Consider CGTAAT, for which the binding signal with FEV was 1.19 fold enrichment (6-mer frequency, TF over GST control); in the experiment with ETV5 it was 1.21 fold enrichment (6-mer frequency, TF over GST control); with HSF1, 1.5 fold enrichment (6-mer frequency, TF over GST control); with SPIC, 1.14 fold enrichment (6-mer frequency, TF over GST control); with ELF4, 1.22 fold enrichment (6-mer frequency, TF over GST control); with ELK4, 1.17 fold enrichment (6-mer frequency, TF over GST control). Also, the binding signal was 1.17 fold enrichment (6-mer frequency, TF over GST control) with ETV2; 1.29 fold enrichment (6-mer frequency, TF over GST control) in the experiment with ELF3; 1.94 fold enrichment (6-mer frequency, TF over GST control) with CRX; 1.24 fold enrichment (6-mer frequency, TF over GST control) with ETV1; 1.24 fold enrichment (6-mer frequency, TF over GST control) with ERF; 1.25 fold enrichment (6-mer frequency, TF over GST control) with ETV3L. Moreover, the binding signal is 1.14 fold enrichment (6-mer frequency, TF over GST control) with ETS2; 1.19 fold enrichment (6-mer frequency, TF over GST control) with SPDEF; 1.19 fold enrichment (6-mer frequency, TF over GST control) with ETV7; 1.2 fold enrichment (6-mer frequency, TF over GST control) with ELF5; 1.19 fold enrichment (6-mer frequency, TF over GST control) with ETV3; 1.2 fold enrichment (6-mer frequency, TF over GST control) in the experiment with ETV6.
